Records with an inconclusive call do not appear. Entries that show only a call come without a potency. Activity calls are given as the source filed them. Calls follow the shape of the dose curve; as a rule, active = well fitted inhibition curve with a large enough effect; inconclusive = small, poorly fitted or top-dose-only effect; inactive = flat fitted curve, though single readings scatter.

Sequence of Calcium and integrin-binding protein 1 (Homo sapiens) (Q99828 whole entry, looked up): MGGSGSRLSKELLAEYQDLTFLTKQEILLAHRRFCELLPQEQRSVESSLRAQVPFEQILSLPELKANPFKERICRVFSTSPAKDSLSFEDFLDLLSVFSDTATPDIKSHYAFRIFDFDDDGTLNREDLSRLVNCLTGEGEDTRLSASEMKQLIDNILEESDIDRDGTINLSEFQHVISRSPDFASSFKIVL

In this experiment the target is Calcium and integrin-binding protein 1 (Homo sapiens) (UniProt Q99828). Kind of experiment: Primary qHTS for Identification of Calcium Integrin Binding Protein 1 (CIB1) Competitor (AID 1508620). Also: top concentration of the series differs between compounds. As to conditions: CIB1-GST / FITC-alphaIIb peptide fluorescence polarization; series mostly up to 114 µM. A digest of the protocol:
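Fluorescence polarization competition: GST-tagged CIB1 (1 uM final) preincubated with compound 15 min at room temperature, then FITC-labelled alphaIIb peptide (100 nM final) added. After 15 min at room temperature, polarization read at Ex 480/Em 540.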
On the technique in general: qHTS replaces the single test concentration by a dilution series.
For `O=C1c2ccccc2C(=O)N1Cc1ccccc1`, the Potency result was “inactive”. Then `O=C1c2ccccc2C(=O)c2cc(S(=O)(=O)Nc3cccc4cccnc34)ccc21`, with “inactive”.

For `O=c1c2ccccc2nc2sc(NCc3ccc(Oc4ccccc4)cc3)nn12`, the Potency result is “inactive”. Then `COc1cccc(NC(=S)N2CCN(c3ccc(Cl)cc3Cl)CC2)n1`, with “inactive”; and `COc1cccc(C2c3c(ncn(-c4ccccc4OC)c3=N)Oc3ccc4ccccc4c32)c1` (centres undefined), with “inactive”. To `Cc1ccc(NC(=O)c2cnn3c(-c4ccccc4)cc(C)nc23)cc1` belongs “inactive”; to `CN1CCN(c2cccc(Nc3nn4c(=O)c5ccc(C(F)(F)F)cc5nc4s3)c2)CC1`, “inactive”. To `Cc1cc(NS(=O)(=O)Cc2ccc(NC(=O)Cc3ccc(Cl)c(Cl)c3)cc2)no1` belongs “inactive”. Regarding `COc1ccc([S+](=O)([O-])N2CCN([S+](=O)([O-])c3ccc4c(c3)OCCO4)CC2)c(OC)c1`, the Potency entry was “inactive”.

Consider `Cc1ccc(NS(=O)(=O)c2cc3c(cc2Br)NC(=O)CO3)cc1C`, for which the Potency entry is “inactive”.

`O=C(N1Cc2ccc(Nc3nn4c(=O)c5ccccc5nc4s3)cc2C1)C(F)(F)F`: the Potency entry is “inactive”. To `Cc1cc(C)nc(NC(=S)N2CCN(c3noc4ccccc34)CC2)c1` belongs “inactive”; to `O=C1Nc2ccccc2C12CC2c1cc(Cl)c(O)c(Cl)c1` (centres undefined), “inactive”.

For `Cc1cc2c(s1)c1cnn(Cc3cccc(F)c3F)c(=O)c1n2C`, the Potency entry was “inactive”. To `COc1cc(Cl)c(C)cc1NC(=O)C(OC(=O)CNC(=O)c1ccccc1)c1ccccc1` (centres undefined) belongs “inactive”.

For `O=S(=O)(c1ccc(O)c2ncccc12)N1CCCCC1`, the Potency entry is “inactive”. Then `O=C(Cc1ccc(Cl)c(Cl)c1)Nc1ccc([S+](=O)([O-])Nc2ccccn2)cc1`, with “inactive”; and `Cc1nc2ccccn2c1P(=O)(c1ccccc1)c1ccccc1`, with “inactive”; and `Cc1cc2c(s1)c1cnn(Cc3c(F)ccc(F)c3Cl)c(=O)c1n2C`, with “inactive”. To `CCC(=O)NC(c1cc(Cl)c2cccnc2c1O)C(C)C` (centres undefined) belongs “inactive”; to `CN1C(=O)CCc2cc(S(=O)(=O)Nc3ccc(Cl)c(Cl)c3)ccc21`, “inactive”. Take `O=C(Nc1nnc(-c2ccncc2)s1)Nc1ccc(Cl)c2ccccc12`: the Potency result is “inactive”. Then `COc1ccnc(NC(=S)N2CCN(c3cccc(C(F)(F)F)n3)CC2)c1`, with “inactive”. Turning to `O=C(O)c1cccc(-c2cccc(-c3nn4c(=O)cc(N5CCNCC5)nc4s3)c2)c1`, the Potency result was “inactive”. As for `COC(=O)c1ccc(-c2c(NC(C)=O)sc3c2CCNC3)cc1`, the Potency result was “inactive”. Take `O=C1c2ccccc2C(=O)N1c1ccncc1`: the Potency entry is “inactive”.

Consider `O=C1CCCC2=C1C(c1[nH]ncc1Cl)NC(=NCc1ncc[nH]1)N2` (centres undefined), for which the Potency entry is “inactive”. Then `CC(=O)Nc1sc2c(c1-c1ccc(F)cc1)CCNC2`, with “inactive”; and `Cc1ccc(NS(=O)(=O)c2ccc(Cl)cc2)cc1C`, with “inactive”. For `O=C1CCc2cc(S(=O)(=O)Nc3ccc(-c4ccccc4)cc3)ccc2N1`, the Potency entry was “inactive”. Then `O=C(Nc1nnc(-c2ccncc2)s1)Nc1cccc2ccccc12`, with “inactive”; and `O=C1Nc2cccc(Cl)c2/C1=C\c1cc(Cl)c(O)c(Cl)c1`, with “inactive”.

Consider `O=C(Cc1ccc(Cl)c(Cl)c1)Nc1ccc([S+](=O)([O-])Nc2cccc([N+](=O)[O-])c2)cc1`, for which the Potency result was “inactive”.

Regarding `CC(=O)Nc1sc2c(c1-c1ccc3nc[nH]c3c1)CCNC2`, the Potency result is “inactive”.

As for `O=C(Nc1ccc(Cl)c(Cl)c1)Nc1nnc(C2CCCCC2)s1`, the Potency result was “inactive”. To `COc1cccc(OC)c1C1=Nn2c(nnc2-c2ccccc2C)SC1` belongs “inactive”; to `COc1cc(Nc2nc(-c3ccncc3)nc3ccccc23)ccc1Cl`, “inactive”; to `Cn1nnnc1Sc1ncnc2scc(-c3ccccc3C#N)c12`, “inactive”. To `CC(C)c1ccccc1-c1nc2c(c(NCc3ccc(-c4cccnc4)cc3)n1)CCNC2` belongs “inactive”.

Source of the values: PubChem BioAssay (NCATS).
